From PubChem BioAssay (NCATS)
Where “and” joins values, the source holds several entries; their conditions need not be identical. Equal values may be shown once. Results filed as inconclusive are left out. Calls of active or inactive are those of the source. Unless noted, calls come from the whole dose curve; as a rule, active = well fitted curve in the direction sought with a large enough effect; inconclusive = small, poorly fitted or top-dose-only effect, or another doubt; inactive = no such curve, though single readings can be large; an effect the other way counts as inactive or inconclusive.

Experiments:
[1] = target: M-phase phosphoprotein 8 (Homo sapiens) (UniProt Q99549); experiment: qHTS Validation Assay for Inhibitors for MPP8 Chromodomain Interactions with Methylated Histone Tails (AID 488949);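 note: AlphaScreen signal from MPP8 chromodomain bound to biotinylated H3K9me3 peptide; top concentration of the series differs between compounds; % is set by controls: 0 for no effect and ±100 for the full control effect; nearly all actives have a fitted effect of over 55% in size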
Outline: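 MPP8 (50 nM) was preincubated with biotinylated H3(1-18)K9me3 peptide (50 nM) in PBS pH 7.4, 0.01% Tween-20 for 30 min at room temperature, then with compounds for 30 min; binding was detected by AlphaScreen.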

[2] = target: Chromobox protein homolog 1 (Homo sapiens) (UniProt P83916); experiment: qHTS Validation Assay for Inhibitors of HP1-beta Chromodomain Interactions with Methylated Histone Tails (AID 488953);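 note: loss of AlphaScreen luminescence from HP1-beta binding biotinylated H3K9me3 peptide; series mostly up to about 110 µM; % is set by controls: 0 for no effect and ±100 for the full control effect; nearly all actives have a fitted effect of over 50% in size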
Outline: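 Compounds pinned into a preassembled complex of HP1-beta and trimethyl-K9 histone H3(1-18) biotin peptide (50 nM each; PBS pH 7.4, 0.01% Tween-20). After 30 min, bead-based AlphaScreen detection followed.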

[3] = target: Methanococcus maripaludis chaperonin (MmCpn) (UniProt Q6LX38); experiment: High-Throughput Screening for Modulators of Cytosolic Chaperonin Activity: MmCpn Primary Screen (AID 488978);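 note: 50 nM MmCpn enzyme hydrolysing 30 µM ATP at 37 °C; 0% is about no effect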
Outline: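 MmCpn (50 nM final) was preincubated with compound 5 min at RT, then 30 uM ATP (final) was added and the reaction ran 10 min at 37C. ADP produced was detected by Transcreener HTRF (ex 320 nm; em 590/665 nm).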

[4] = target: D(1A) dopamine receptor (Homo sapiens) (UniProt P21728); experiment: HTS Assay for Allosteric Agonists of the Human D1 Dopamine Receptor: Primary Screen for Agonists (AID 488981); note: 0% is about no effect
Outline: (§1)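 Tetracycline-induced HEK293 Trex D1 cells with forced coupling to calcium, loaded with no-wash calcium dye; kinetic fluorescence read 180 s after compound addition for agonism, then a further 180 s after an EC20 dopamine challenge for potentiation.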

[5] = target: D(1A) dopamine receptor (Homo sapiens) (UniProt P21728); experiment: HTS Assay for Allosteric Agonists of the Human D1 Dopamine Receptor: Primary Screen for Potentiators (AID 488982); note: 0% is about no effect
Outline: as §1

[6] = target: D(1A) dopamine receptor (Homo sapiens) (UniProt P21728); experiment: HTS Assay for Allosteric Agonists of the Human D1 Dopamine Receptor: Primary Screen for Antagonists (AID 488983);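 note: calcium flux response to an EC80 dopamine challenge measured with no-wash dye; % is set by controls: 0 for no effect and ±100 for the full control effect; nearly all actives have a fitted effect of over 65% in size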
Outline: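 In this primary screen, compounds are applied to calcium-dye-loaded HEK293 T-REx cells with force-coupled D1 expression induced overnight at 30 C. An EC80 of dopamine follows the 180 s compound phase, and calcium is monitored for a further 180 s.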

[7] = Validation screen for small molecules that induce genotoxicity in human embryonic kidney (HEK293T) cells expressing luciferase-tagged ELG1 (AID 493106); note: 0% is about no effect
Outline: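 In this validation screen, increased ELG1-luciferase signal flags compounds causing genetic stress. HEK293T reporter cells are treated 16 hr (37 °C, 5% CO2), developed with ONE-Glo for 30 min at room temperature, and imaged on a CCD-based reader.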

[8] = target: ATPase family AAA domain-containing protein 5 (Homo sapiens) (UniProt Q96QE3); experiment: Validation screen for small molecules that inhibit ELG1-dependent DNA repair in human embryonic kidney (HEK293T) cells expressing luciferase-tagged ELG1 (AID 493107); note: nearly all actives have a fitted effect of over 70% in size; note: potency is the fitted concentration of half-maximal effect
Outline: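 Compounds reducing 5-fluorouridine-driven ELG1-luciferase signal in HEK293T cells were scored; exposure lasted 16 hr at 37 °C with luminescence detected via ONE-Glo.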

[9] = Nrf2 qHTS screen for inhibitors: Validation (AID 493153; active = well fitted inhibition curve with a large enough effect in the main read-out, with a control signal flat, not every such curve was filed as active); conditions: viability change: measured here: cytotoxicity max response
Outline: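 In this counterscreened reporter format, each well gives two signals: CellTiter-Fluor fluorescence for cytotoxicity and ARE-luciferase luminescence for Nrf2 function. A549 ARE_Fluc cells in 5% FBS OPTI-MEM were exposed to compound titrations for 18-24 h.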

[10] = qHTS for Inhibitors of Cell Surface uPA Generation: Validation Assay (AID 493164);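 note: RAW 264.7 macrophage cells exposed to compound for 18 h; 0% is about no effect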
Outline: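 Compounds are titrated over seven points (2.45 nM–38.3 uM final) onto pre-plated RAW 264.7 cells and incubated for 18 h. Retained intracellular ATP, measured with ATP-Lite, indicates blocked lethal factor entry.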

[11] = target: Peptidyl-prolyl cis-trans isomerase NIMA-interacting 1 (Homo sapiens) (UniProt Q13526); experiment: qHTS Validation Assay to Find Inhibitors of Pin1 (AID 504536; active = well fitted inhibition curve with a large enough effect in the polarisation, with a control signal flat, not every such curve was filed as active; the % refers to the polarisation;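 note: 0% = full Pin1 enzyme wells and -100% = no-enzyme wells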)
Outline: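 Fluorescence polarization competition: compounds (titration) displace HiFluor-488-labeled Pin1-1b peptide from Pin1 (0.3 uM final) in pH 7.5 HEPES buffer with DTT, 10 min at room temperature; %Activity normalized to no-enzyme wells, curves fitted.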

[12] = target: Phosphoglycerate kinase, glycosomal (Trypanosoma brucei brucei) (UniProt P07378); experiment: qHTS Validation Assay to Find Inhibitors of Phosphoglycerate Kinase (AID 504547);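 note: control wells lack PGK and mark full inhibition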
Outline: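 Compounds are pinned into the substrate/PGK mixture, and GAPDH (100nM final) is added to start the reaction by producing 1,3-BPG. After 60 minutes at room temperature, Kinase-Glo Plus is added and luminescence is measured 10 minutes later.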

[13] = Inducers of the Endoplasmic Reticulum Stress Response (ERSR) in human glioma: Validation (AID 504836); note: 0% is about no effect
Outline: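 Stably transfected U87-MG glioma cells carrying a GRP78-based luciferase sensor; 16 h compound incubation. Luminescence end-point read 10 min after Bright-Glo addition at room temperature.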

[14] = target: Thyrotropin receptor (Homo sapiens) (UniProt P16473); experiment: qHTS Assay for Antagonists of the Thyroid Stimulating Hormone Receptor (AID 488980); note: series mostly up to about 58 µM; 0% is about no effect
Outline: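 HEK293 cells transfected with human TSHR, suspended in HEPES-buffered HBSS with 70 uM RO 20-1724, were treated with compounds plus TSH at EC80 (4 nM final). cAMP was measured by competitive HTRF (cryptate anti-cAMP antibody, cAMP-d2 acceptor).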

[15] = target: Thyrotropin-releasing hormone receptor (Homo sapiens) (UniProt P34981); experiment: qHTS for Small Molecule Agonists and Allosteric Enhancers of Human TRH Receptor: Validation Screen for Agonists (AID 493127;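 active = calcium activation more than 3 SD above the typical response in the agonist read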;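 note: intracellular calcium rise by fluo-8 fluorescence before TRH EC20 addition; 0% is about no effect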); conditions: TRH receptor agonist cell assay; at 2 µM; stronger effect = higher value
Outline: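 Kinetic fluorescence assay of agonist-induced calcium release: overnight-plated TRHR cells, room-temperature fluo-8 loading, baseline then compound addition with per-second reads.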

[16] = target: Galactokinase (Homo sapiens) (UniProt P51570); experiment: qHTS Validation Assay for Inhibitors of Human Galactokinase (GALK) (AID 493189); note: 0% is about no effect
Outline: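 GALK (5 nM) with 35 uM ATP and 100 uM galactose in HEPES pH8.0, MgCl2, NaCl, DTT, BSA; 1 h at room temperature. Residual ATP read by Kinase-Glo Plus luminescence after 10 min.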

[17] = Validation screen for small molecules that induce DNA re-replication in SW480 colon adenocarcinoma cells (AID 504364); note: 0% is about no effect
Outline: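 Hoechst-stained SW480 nuclei, imaged at 405 nm excitation after 48 hr compound exposure, were counted for elevated DNA content as the re-replication signal.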

[18] = target: phosphoglycerate mutase (Leishmania major) (UniProt Q4Q090); experiment: qHTS Validation Assay to Find Inhibitors of Phosphoglycerate Mutase (AID 504548);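 note: end-point luminescence from Kinase-GloPlus after the PGAM reaction; series mostly up to about 58 µM; % is set by controls: 0 for no effect and ±100 for the full control effect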
Outline: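 Inhibition of L. major PGAM was assessed by Kinase-GloPlus luminescence following a 45-minute room-temperature reaction with enzyme at 1.25nM final.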

[19] = target: Transient receptor potential cation channel subfamily V member 1 (Homo sapiens) (UniProt Q8NER1); experiment: HTS Assay for Compounds that Act as Enhancers of the Vanilloid Receptor 1 (AID 488979); note: 0% is about no effect
Outline: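 TRPV1 cells loaded with Fluo-8 calcium dye; compound added and Ca2+ signal (ex 480/em 520 nm) followed 3 min, then capsaicin at EC20 added and read 2 more min to detect enhancement.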

Transient receptor potential cation channel subfamily V member 1 (Homo sapiens), sequence (Q8NER1 whole entry, looked up): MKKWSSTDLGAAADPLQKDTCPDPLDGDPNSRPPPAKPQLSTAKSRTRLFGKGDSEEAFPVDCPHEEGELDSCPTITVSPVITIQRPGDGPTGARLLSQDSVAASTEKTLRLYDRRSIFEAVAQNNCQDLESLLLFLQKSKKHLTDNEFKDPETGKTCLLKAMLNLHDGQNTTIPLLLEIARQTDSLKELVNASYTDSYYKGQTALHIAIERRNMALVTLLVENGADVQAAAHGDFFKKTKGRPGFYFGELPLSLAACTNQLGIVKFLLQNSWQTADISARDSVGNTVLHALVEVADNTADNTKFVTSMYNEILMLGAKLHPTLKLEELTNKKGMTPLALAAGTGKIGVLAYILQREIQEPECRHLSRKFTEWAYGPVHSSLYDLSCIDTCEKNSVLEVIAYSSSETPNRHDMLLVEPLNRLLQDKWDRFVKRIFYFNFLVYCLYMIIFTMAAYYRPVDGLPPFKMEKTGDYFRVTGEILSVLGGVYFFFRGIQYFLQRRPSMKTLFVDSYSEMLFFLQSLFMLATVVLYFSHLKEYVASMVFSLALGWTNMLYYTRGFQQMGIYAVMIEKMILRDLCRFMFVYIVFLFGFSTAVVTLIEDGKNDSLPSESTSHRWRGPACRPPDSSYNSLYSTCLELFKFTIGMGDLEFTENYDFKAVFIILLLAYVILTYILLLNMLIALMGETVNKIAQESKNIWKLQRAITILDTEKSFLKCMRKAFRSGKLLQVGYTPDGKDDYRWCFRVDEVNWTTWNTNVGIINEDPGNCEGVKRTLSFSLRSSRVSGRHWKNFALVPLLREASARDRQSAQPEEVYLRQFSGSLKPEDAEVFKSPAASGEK
ATPase family AAA domain-containing protein 5 (Homo sapiens), sequence (Q96QE3 whole entry, looked up, the tested form may be a part): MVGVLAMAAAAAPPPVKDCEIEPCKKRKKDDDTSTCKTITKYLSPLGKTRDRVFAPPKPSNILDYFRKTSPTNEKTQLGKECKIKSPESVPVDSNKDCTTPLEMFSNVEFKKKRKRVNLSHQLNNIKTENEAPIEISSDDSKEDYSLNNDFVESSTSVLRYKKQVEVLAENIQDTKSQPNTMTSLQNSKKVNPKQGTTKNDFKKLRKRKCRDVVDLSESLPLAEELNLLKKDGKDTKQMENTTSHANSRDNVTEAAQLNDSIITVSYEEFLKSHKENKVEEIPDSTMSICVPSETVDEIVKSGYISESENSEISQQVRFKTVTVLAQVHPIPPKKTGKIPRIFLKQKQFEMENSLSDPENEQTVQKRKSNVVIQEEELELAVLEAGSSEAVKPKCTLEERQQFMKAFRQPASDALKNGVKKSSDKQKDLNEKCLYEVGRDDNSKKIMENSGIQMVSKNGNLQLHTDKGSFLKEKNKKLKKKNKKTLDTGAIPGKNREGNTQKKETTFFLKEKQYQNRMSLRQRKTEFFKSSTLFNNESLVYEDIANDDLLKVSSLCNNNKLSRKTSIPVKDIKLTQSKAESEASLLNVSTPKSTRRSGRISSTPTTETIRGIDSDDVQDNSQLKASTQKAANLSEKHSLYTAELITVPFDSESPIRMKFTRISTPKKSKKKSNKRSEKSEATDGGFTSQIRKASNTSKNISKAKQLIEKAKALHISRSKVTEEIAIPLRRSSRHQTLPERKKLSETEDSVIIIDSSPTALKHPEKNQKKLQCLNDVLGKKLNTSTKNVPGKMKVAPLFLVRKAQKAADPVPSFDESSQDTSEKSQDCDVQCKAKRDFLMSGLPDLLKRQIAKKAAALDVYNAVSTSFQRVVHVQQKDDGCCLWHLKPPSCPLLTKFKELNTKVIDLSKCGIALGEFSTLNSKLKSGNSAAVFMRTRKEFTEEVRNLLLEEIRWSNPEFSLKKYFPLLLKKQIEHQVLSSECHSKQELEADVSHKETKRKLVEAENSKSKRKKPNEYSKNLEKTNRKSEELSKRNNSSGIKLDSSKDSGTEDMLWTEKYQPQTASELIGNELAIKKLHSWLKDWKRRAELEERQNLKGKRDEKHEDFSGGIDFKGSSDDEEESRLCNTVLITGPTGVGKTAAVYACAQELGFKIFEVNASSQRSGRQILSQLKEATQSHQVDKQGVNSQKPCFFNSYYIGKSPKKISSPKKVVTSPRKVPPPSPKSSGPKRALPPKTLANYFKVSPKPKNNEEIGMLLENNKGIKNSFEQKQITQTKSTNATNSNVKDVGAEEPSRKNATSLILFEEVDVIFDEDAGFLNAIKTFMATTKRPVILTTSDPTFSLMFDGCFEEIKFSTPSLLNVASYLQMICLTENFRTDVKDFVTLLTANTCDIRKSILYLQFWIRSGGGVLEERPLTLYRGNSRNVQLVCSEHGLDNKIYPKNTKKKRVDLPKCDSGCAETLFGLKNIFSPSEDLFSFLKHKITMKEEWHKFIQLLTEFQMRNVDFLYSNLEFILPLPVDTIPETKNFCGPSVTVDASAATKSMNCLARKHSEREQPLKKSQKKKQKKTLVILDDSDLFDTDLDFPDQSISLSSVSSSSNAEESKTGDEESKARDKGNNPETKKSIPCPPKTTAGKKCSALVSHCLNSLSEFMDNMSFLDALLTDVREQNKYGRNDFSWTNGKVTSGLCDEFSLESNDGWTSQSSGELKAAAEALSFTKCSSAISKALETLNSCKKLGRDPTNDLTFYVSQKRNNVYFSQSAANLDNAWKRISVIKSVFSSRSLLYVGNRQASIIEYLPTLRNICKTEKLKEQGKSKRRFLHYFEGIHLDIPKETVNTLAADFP
Peptidyl-prolyl cis-trans isomerase NIMA-interacting 1 (Homo sapiens), sequence (Q13526 whole entry, looked up): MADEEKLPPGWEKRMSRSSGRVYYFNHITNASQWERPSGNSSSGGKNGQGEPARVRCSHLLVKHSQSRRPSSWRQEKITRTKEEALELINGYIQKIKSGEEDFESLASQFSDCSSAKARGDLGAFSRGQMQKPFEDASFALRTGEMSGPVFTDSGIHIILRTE
phosphoglycerate mutase (Leishmania major), sequence (Q4Q090 1-553): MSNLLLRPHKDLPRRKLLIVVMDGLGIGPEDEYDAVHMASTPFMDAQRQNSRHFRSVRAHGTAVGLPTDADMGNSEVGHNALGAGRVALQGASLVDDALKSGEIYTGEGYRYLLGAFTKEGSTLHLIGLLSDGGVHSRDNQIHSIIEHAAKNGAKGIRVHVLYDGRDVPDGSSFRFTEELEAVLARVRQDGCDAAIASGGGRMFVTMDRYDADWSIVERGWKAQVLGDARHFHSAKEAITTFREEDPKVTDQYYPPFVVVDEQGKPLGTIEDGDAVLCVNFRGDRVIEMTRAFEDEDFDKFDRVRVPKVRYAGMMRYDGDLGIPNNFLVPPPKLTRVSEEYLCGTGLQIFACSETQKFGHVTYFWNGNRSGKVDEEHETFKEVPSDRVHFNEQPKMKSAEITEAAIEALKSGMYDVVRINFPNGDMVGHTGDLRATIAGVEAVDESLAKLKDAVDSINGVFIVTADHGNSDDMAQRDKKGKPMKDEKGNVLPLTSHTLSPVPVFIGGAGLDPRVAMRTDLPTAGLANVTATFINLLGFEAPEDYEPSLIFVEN
M-phase phosphoprotein 8 (Homo sapiens), sequence (Q99549 whole entry, looked up): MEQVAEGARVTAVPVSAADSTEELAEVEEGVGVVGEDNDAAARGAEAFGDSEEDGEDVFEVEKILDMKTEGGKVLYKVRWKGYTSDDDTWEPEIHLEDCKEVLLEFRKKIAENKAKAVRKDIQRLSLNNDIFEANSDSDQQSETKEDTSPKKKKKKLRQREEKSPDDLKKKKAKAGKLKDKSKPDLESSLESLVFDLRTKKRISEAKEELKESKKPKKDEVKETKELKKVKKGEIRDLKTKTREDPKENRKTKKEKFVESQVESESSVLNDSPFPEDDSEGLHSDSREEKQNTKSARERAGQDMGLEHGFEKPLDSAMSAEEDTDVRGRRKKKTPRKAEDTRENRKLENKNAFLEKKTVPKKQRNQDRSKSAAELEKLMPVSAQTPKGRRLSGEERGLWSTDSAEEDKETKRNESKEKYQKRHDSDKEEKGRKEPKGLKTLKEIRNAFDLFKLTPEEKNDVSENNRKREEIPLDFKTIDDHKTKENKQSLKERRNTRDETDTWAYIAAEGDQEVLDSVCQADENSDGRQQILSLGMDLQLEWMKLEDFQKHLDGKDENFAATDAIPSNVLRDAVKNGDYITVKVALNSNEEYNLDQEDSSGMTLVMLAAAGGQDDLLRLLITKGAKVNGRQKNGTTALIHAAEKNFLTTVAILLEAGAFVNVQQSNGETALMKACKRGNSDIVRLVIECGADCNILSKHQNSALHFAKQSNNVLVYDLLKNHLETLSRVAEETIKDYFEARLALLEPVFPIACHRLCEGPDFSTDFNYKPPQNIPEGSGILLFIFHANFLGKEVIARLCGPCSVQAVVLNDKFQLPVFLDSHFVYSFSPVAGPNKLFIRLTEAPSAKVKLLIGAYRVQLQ
Phosphoglycerate kinase, glycosomal (Trypanosoma brucei brucei), sequence (P07378 whole entry, looked up): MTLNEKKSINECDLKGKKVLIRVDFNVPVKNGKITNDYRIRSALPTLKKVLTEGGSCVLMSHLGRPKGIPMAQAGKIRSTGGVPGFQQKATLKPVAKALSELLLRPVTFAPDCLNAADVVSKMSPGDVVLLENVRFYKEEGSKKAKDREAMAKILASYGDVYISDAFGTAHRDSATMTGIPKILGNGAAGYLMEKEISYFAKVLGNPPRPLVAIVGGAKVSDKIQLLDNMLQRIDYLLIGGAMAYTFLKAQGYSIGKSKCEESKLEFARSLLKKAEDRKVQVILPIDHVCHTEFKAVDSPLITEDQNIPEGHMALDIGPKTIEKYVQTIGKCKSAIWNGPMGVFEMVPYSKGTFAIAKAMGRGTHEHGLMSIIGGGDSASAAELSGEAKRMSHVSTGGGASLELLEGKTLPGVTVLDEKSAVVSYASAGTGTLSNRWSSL
Chromobox protein homolog 1 (Homo sapiens), sequence (P83916 whole entry, looked up): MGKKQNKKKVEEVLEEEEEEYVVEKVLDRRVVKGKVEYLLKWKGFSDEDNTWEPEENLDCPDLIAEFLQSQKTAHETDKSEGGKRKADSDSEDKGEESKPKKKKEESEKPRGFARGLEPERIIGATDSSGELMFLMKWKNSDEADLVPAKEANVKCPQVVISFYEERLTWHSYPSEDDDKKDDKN

c1ccc(C2(c3ccccc3)CC2C2=NCCN2)cc1 (configuration not stated)
-1.31%: viability change [9]
inactive: Potency [1] | Potency [2] | outcome [3] | Potency [4] | outcome [5] | Potency [6] | outcome [7] | Potency [8] | outcome [9] | outcome [10] | outcome [11] | outcome [12] | Potency [13]

NCc1cc(=O)[nH]o1
inactive: Potency [1] | Potency [2] | outcome [3] | outcome [14] | outcome [5] | Potency [6] | outcome [7] | Potency [8] | activation [15] -4.19% | outcome [9] | outcome [10] | outcome [16] | outcome [17] | outcome [11] | outcome [12] | Potency [13]
4.87%: viability change [9]

NC(CP(=O)(O)O)C(=O)O (configuration not stated)
inactive: Potency [1] | Potency [2] | outcome [3] | outcome [5] | Potency [6] | outcome [7] | Potency [8] | activation [15] -3.19% | outcome [9] | outcome [10] | outcome [16] | outcome [17] | outcome [11] | outcome [12] | outcome [18] | Potency [13]
-2.21%: viability change [9]

C=CCN1CC[C@]23CCCCC2[C@H]1Cc1ccc(O)cc13 (some centres not stated)
inactive: Potency [1] | Potency [2] | outcome [3] | outcome [14] | outcome [5] | Potency [6] | outcome [7] | Potency [8] | activation [15] 2% | outcome [9] | outcome [10] | outcome [16] | outcome [17] | outcome [11] | outcome [12] | Potency [13]
-5%: viability change [9]

C[C@@H]1O[C@H](C[N+](C)(C)C)C[C@H]1O
inactive: Potency [1] | Potency [2] | outcome [3] | outcome [14] | outcome [5] | Potency [6] | Potency [8] | activation [15] 20.8% | outcome [9] | outcome [10] | outcome [16] | outcome [17] | outcome [11] | outcome [12] | Potency [13]
-6.13%: viability change [9]

CCCCc1ccc(C(=O)O)nc1
inactive: Potency [1] | Potency [2] | outcome [3] | outcome [19] | outcome [5] | Potency [6] | outcome [7] | Potency [8] | activation [15] 1.25% | outcome [10] | outcome [16] | outcome [17] | outcome [11] | outcome [12] | Potency [13]

Cc1nccc2c1[nH]c1ccccc12
active: Potency [8] 9.2 µM
6.29%: viability change [9]
inactive: Potency [1] | Potency [2] | outcome [3] | outcome [14] | outcome [5] | Potency [6] | outcome [7] | activation [15] 0.938% | outcome [9] | outcome [10] | outcome [16] | outcome [17] | outcome [11] | outcome [12] | Potency [13]

O=C(Cc1ccc(Cl)c(Cl)c1)N1CCCCC1CN1CCCC1 (configuration not stated)
7.56%: viability change [9]
inactive: Potency [1] | Potency [2] | outcome [3] | outcome [19] | outcome [5] | Potency [6] | outcome [7] | Potency [8] | activation [15] 1.12% | outcome [9] | outcome [10] | outcome [16] | outcome [17] | outcome [11] | outcome [12] | Potency [13]

NC(CCP(=O)(O)O)C(=O)O (configuration not stated)
inactive: Potency [1] | Potency [2] | outcome [3] | Potency [4] | outcome [5] | Potency [6] | outcome [7] | Potency [8] | activation [15] -3% | outcome [9] | outcome [10] | outcome [16] | outcome [17] | outcome [11] | outcome [12] | Potency [13]
2.18%: viability change [9]

O=C1CCCN1CC#CCN1CCCC1
3.92%: viability change [9]
inactive: Potency [1] | Potency [2] | outcome [3] | outcome [14] | Potency [6] | outcome [7] | Potency [8] | activation [15] 3.06% | outcome [9] | outcome [10] | outcome [16] | outcome [17] | outcome [11] | outcome [12] | outcome [18] | Potency [13]

O=C(N[C@H]1CN2CCC1CC2)c1ccc(Cl)cc1
inactive: Potency [1] | Potency [2] | outcome [3] | Potency [4] | outcome [5] | Potency [6] | outcome [7] | Potency [8] | outcome [9] | outcome [10] | outcome [11] | outcome [12] | outcome [18] | Potency [13]
-3.51%: viability change [9]

COc1cc(C(O)CN)ccc1O (configuration not stated)
-5.73%: viability change [9]
inactive: Potency [1] | Potency [2] | outcome [3] | outcome [5] | Potency [6] | outcome [7] | Potency [8] | activation [15] 0.375% | outcome [9] | outcome [10] | outcome [16] | outcome [17] | outcome [11] | outcome [12] | Potency [13]

CCCN1CCO[C@@H]2c3cc(O)ccc3OC[C@H]21
-0.639% and -4.02%: viability change [9]
inactive: Potency [1] | Potency [2] | outcome [3] | outcome [19] | outcome [5] | Potency [6] | outcome [7] | Potency [8] | activation [15] 1.06% and 0% | outcome [9] | outcome [10] | outcome [16] | outcome [17] | outcome [11] | outcome [12] | Potency [13]
